Results as given in PubChem BioAssay AID624049 (National Center for Advancing Translational Sciences (NCATS), 2012).
Values without a mark were called inactive. The source made the active and inactive calls. The call rests on the fitted dose curve; in most records, active means well fitted inhibition curve with a large enough effect; inactive means no such curve, though single readings can be large or run the other way.

Molecular target: Dual specificity protein kinase CLK3 (Homo sapiens) (UniProt P49761)
Sequence (P49761 whole entry, looked up): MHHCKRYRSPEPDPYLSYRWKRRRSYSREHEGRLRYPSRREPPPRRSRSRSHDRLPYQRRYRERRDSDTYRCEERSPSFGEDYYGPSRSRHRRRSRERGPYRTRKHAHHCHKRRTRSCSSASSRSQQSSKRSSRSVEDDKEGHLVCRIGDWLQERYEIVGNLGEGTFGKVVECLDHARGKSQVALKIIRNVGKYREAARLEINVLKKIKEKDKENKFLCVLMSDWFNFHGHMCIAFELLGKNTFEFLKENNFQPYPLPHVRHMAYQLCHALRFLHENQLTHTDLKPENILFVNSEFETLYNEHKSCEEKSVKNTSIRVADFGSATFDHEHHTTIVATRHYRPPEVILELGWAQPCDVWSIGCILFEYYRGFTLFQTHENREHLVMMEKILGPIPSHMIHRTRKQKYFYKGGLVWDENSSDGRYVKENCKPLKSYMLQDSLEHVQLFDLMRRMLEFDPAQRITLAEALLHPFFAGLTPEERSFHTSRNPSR
Experiment: Reaction Biology data for inhibitors of CLK3: Probe SAR
Settings: Reaction Biology CLK3 kinase assay, 10 uM ATP; series mostly up to 10 µM; activity change, negative = inhibition: at the top concentration
Text: Alternative splicing of pre-mRNAs plays a major role in the regulation of eukaryotic gene expression. Alternative splicing is now thought to be one of the primary reasons for the complexity of higher organisms leading to an average of three protein isoforms per gene. Aberrant splicing can lead to a number of diseases and is known to play a role in rare genetic diseases such as progeria syndrome. Hutchinson-Gilford Progeria Syndrome (HGPS) is a pediatric premature aging disease caused by a spontaneous mutation in the lamin A/C (LMNA) gene due to a single point mutation in the lamin A gene effecting 1 in 4 million people. To identify both specific splicing modulators of the lamin A gene as well as general splicing modulators, a cell-based HTS assay was developed using a minigene reporter system (AIDs, 1459 & 1487). […] This AID summarizes the characterization of lead compounds in Clk3. NIH Molecular Libraries Probe Production Centers Network [MLPCN] NIH Chemical Genomics Center [NCGC] MLPCN Grant: MH084827 Assay Submitter (PI): Tom Misteli
Compound IC50s were determined at Reaction Biology (http://www.reactionbiology.com) with ten concentration points starting at 10 uM in the assay using a 3-fold dilution series. The control compound staurosporine was also tested in the 10-dose IC50 mode with the same 3-fold serial dilution, again starting at 10 uM. All kinase reactions were performed using 10 uM ATP in the assay. 100% activity was taken from kinase reactions with DMSO alone (the vehicle used for compound stock solutions).

SMILES | activity change, negative = inhibition [%] | Potency
c1cncc(CNc2ccnc(-c3ccc4[nH]ncc4c3)n2)c1 | -30.7 | –
COc1cccc(-c2ccnc(NCc3ccc(Cl)cc3)n2)c1 | -23.4 | –
Clc1ccc(CNc2nccc(-c3ccc4c(c3)OCCO4)n2)cc1Cl | -48.6 | –
COc1ccc(-c2ccnc(NCc3ccc(Cl)c(Cl)c3)n2)cc1 | -27.3 | –
FC(F)(F)c1cccc(Nc2nccc(-c3ccc4c(c3)OCO4)n2)c1 | -41.4 | –
Clc1ccc(CNc2ccnc(-c3ccc4c(c3)OCO4)n2)cc1Cl | -15.8 | –
c1cc(-c2ccc3c(c2)OCO3)nc(Nc2ccc3c(c2)OCO3)n1 | -30.6 | –
Brc1cc(Br)cc(CNc2nccc(-c3ccc4c(c3)OCO4)n2)c1 | -27.2 | –
Clc1ccc(CNc2nccc(-c3ccc4cn[nH]c4c3)n2)cc1Cl | -28.4 | –
Cc1nc(CNc2ncnc3ccc(-c4ccc5c(c4)OCO5)cc23)cs1 | – | 1260 nM (active)
FC(F)(F)c1cc(Br)cc(Nc2nccc(-c3ccc4c(c3)OCO4)n2)c1 | -14.1 | –
Clc1cc(Cl)cc(CNc2nccc(-c3ccc4c(c3)OCO4)n2)c1 | -36.1 | –
Cc1nc(CN(C)c2ncnc3ccc(-c4ccc5c(c4)OCO5)cc23)cs1 | – | 403 nM (active)
Clc1ccc(CNc2nccc(-c3ccc4[nH]ncc4c3)n2)cc1Cl | – | 2930 nM (active)
COc1ccc(-c2ccnc(NCc3ccc(Cl)c(Cl)c3)n2)cc1OC | -14.5 | –
c1cncc(CNc2ccnc(-c3ccc4cn[nH]c4c3)n2)c1 | -29.7 | –
Clc1ccc(Nc2nccc(-c3ccc4c(c3)OCO4)n2)cc1 | -26.4 | –

SMILES | activity change, negative = inhibition [%] | Potency
Cc1c(-c2ccnc(NCc3cccnc3)n2)sc(=O)n1C | -21.9 | –
c1cncc(CNc2nccc(-c3ccc4c(c3)OCO4)n2)c1 | – | 1470 nM (active)
Clc1cc(Cl)cc(CNc2ncncc2-c2ccc3c(c2)OCO3)c1 | -53.4 | –
Brc1ccc(CNc2nccc(-c3ccc4c(c3)OCO4)n2)cc1Br | – | 3230 nM (active)
Cc1nc(CN(C)c2ncnc3ccc(-c4ccc5[nH]ncc5c4)cc23)cs1 | – | 792 nM (active)
Clc1ccc(CNc2nccc(-c3ccc4c(c3)OCO4)n2)cc1Cl | – | 3630 nM (active)
c1cncc(CNc2nccc(-c3ccc4[nH]ncc4c3)n2)c1 | – | 2660 nM (active)
c1nc(NCC2CCCO2)c2cc(-c3ccc4c(c3)OCO4)ccc2n1 (stereo not drawn) | – | 836 nM (active)
COc1cccc(-c2ccnc(NCc3ccc(Cl)c(Cl)c3)n2)c1 | -17.7 | –
COc1ccc(-c2ccnc(NCc3ccc(Cl)cc3)n2)cc1 | -32.5 | –
Clc1ccc(CNc2ncncc2-c2ccc3c(c2)OCO3)cc1Cl | -34.5 | –
O=[N+]([O-])c1cc(Nc2nccc(-c3ccc4c(c3)OCO4)n2)cc(C(F)(F)F)c1 | -34.3 | –
c1cncc(CNc2ncncc2-c2ccc3c(c2)OCO3)c1 | -14.6 | –
Clc1ccc(CNc2ccnc(-c3ccc4[nH]ncc4c3)n2)cc1Cl | -29.6 | –
Clc1ccc(CNc2ncncc2-c2ccc3c(c2)OCO3)cc1 | -23.4 | –
Cc1c(-c2ccnc(NCc3ccc(Cl)cc3)n2)sc(=O)n1C | -20.7 | –
